Bioassay records from PubChem.
TTR transcr act: TTR transcription activators in neuroblastoma reporter cells, primary screen, cell-based, luminescence, SH-SY5Y, TTR promoter Gaussia luciferase; 100% = recombinant luciferase protein wells; activation, % at 16.7 µM; actives 1.3% (n = 92,000); AID 1117267, 2014;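 active = activation above the mean of all tested compounds plus 3 SD, cut at about 9.5% in these data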;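 also: cells exposed to compounds for one day before reading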
TTR inh HuH7: TTR promoter reporter inhibitors in hepatoma cells, counter-screen for TTR transcription activator project, cell-based, luminescence, HuH7 hepatoma; inhibition, % at 16.7 µM; actives 4% (n = 1,100); HuH7 TTR promoter-Gaussia luciferase reporter; AID 1117279, 2014; shares compounds with TTR transcr act;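 active = average inhibition above the solvent-only control wells' mean plus 3 SD, cut at about 15% in these data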;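 also: inhibitors lower well luminescence so higher value means more inhibition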
TTR up confirm: TTR transcription activators, retest, confirmation, cell-based, luminescence, SH-SY5Y, triplicate | activation, % at 16.7 µM | shares compounds with TTR transcr act | 1,100 tested, under 10 active | SHSY5Y TTR promoter Gaussia luciferase; 100% = purified Lucia enzyme wells, no cells;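 active = mean activation above a set limit taken from the earlier primary screen, cut at about 11% in these data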
Hits are given with their value; 0 = inactive. Only a selection was taken, and hits are over-represented in it overall.

SMILES	TTR transcr act	others
Cc1cccc(NC(=S)Nc2cccc(C)n2)n1	0
CC(NC(=O)[C@H](C)NC(=O)c1ccco1)c1ccc(S(N)(=O)=O)cc1 (stereo partly drawn)	0
COC(CNC(=O)[C@H](Cc1c[nH]c2ccccc12)NC1(C(=O)NCc2ccccc2)CCCCC1)OC	0
Cc1cc2nc(-c3ccco3)cc(C(F)(F)F)n2n1	0
COc1cccc(CNS(=O)(=O)c2cc(Br)ccc2Br)c1OC	0
O=C(CN1C(=O)NC2(CCCC2)C1=O)Nc1ccccc1N1CCCC1	0
COc1cccc(C(=O)Nc2nnc(Cc3ccc(OC)c(OC)c3)s2)c1	0
O=C(Nc1ncccc1Cl)c1cccc(F)c1	12	TTR inh HuH7=0;TTR up confirm=0
C/C(=N/NC(=O)c1cccs1)c1cccs1	0
Cc1ccc(NC(=O)Cc2n[nH]c(=S)n2C)cc1	10.7	TTR inh HuH7=0;TTR up confirm=0
CCOCCOC(=O)COC(=O)c1ccccc1NC(=O)c1ccccc1	12	TTR inh HuH7=0;TTR up confirm=0
Cc1nc2ccccc2n1-c1ccccc1	0
CCOC(=O)C(=O)Nc1ccccc1C(=O)NC(C)C	0
CN(C)c1ccc(NC(=O)CSc2nnc(-c3cnccn3)n2C)cc1	0
CC(=NCCc1ccccc1)C1=C(O)COC1=O	12.7	TTR inh HuH7=0;TTR up confirm=0
O=C(Nc1ccccc1)c1ccn[nH]1	14.9	TTR inh HuH7=0;TTR up confirm=0
CC(C)CCNC(=O)[C@@H](Cc1ccccc1)NC(=O)CC[C@H]1O[C@@H](n2ccc(=O)[nH]c2=O)[C@H](O)[C@@H]1O	0
Nc1c(C(=O)N2CCN(CCc3ccccc3)CC2)cnn1-c1ccccc1	0
CC(C)(C)NC(=O)C(c1cccnc1)N(C(=O)c1cccs1)c1ccc(C(C)(C)C)cc1 (stereo not drawn)	0
CC(=O)c1cccc(N(CC(=O)Nc2ccccc2F)S(C)(=O)=O)c1	0
CCOC(=O)[C@@]12CCC3=C1N(CCC3)C(=O)[C@H](CC(=O)NCCC(C)C)C2	0
Cc1ccc(CNC2CCC23CCC(c2ccccc2)CC3)o1 (stereo not drawn)	0
CC1C(=O)N(Cc2cn(CCC3OCCO3)nn2)CCS(=O)(=O)N1Cc1ccc(-c2ccc(F)cc2)cc1 (stereo not drawn)	0
CCOC(=O)N1CCN(C(=O)C[C@H]2C[C@@]3(C(=O)OC)C(=C[C@H](COCc4ccccc4)O[C@@H]3C)N(Cc3ccco3)C2=O)CC1	0
COC(=O)[C@]12C[C@H](CC(=O)NCc3ccc(C)o3)C(=O)N(Cc3ccccc3)C1=C[C@H](COCc1ccccc1)O[C@@H]2C	0
SMILES	TTR transcr act	others
Cc1ccc(/C=C/C2=NN(Cc3ccc(Cl)c(Cl)c3)C(=O)CC2)cc1	13.3	TTR inh HuH7=0;TTR up confirm=0
O=C1c2cccn2CC2Cc3ccccc3N12 (stereo not drawn)	0
COC(=O)[C@]12C[C@H](CC(=O)N3CCC(c4ccccc4)CC3)C(=O)N(CCc3ccc(OC)c(OC)c3)C1=C[C@H](COCc1ccccc1)O[C@@H]2C	0
C=CCSC1=Nc2cc(OC)c(OC)cc2C2=NC(=O)CN12	31.3	TTR inh HuH7=0;TTR up confirm=0
Fc1ccc(Cn2cc(C(=S)N3CCOCC3)c3ccccc32)cc1	0
CCN1CCN(Cc2ccc(NC(=O)c3ccc(C)c(NC(=O)c4cccc5[nH]ccc45)c3)cc2C(F)(F)F)CC1	0
CCOC(=O)[C@]12CCCC3=C1N(CCC3)C(=O)[C@@H](CC(=O)N1CCC(c3ccccc3)CC1)C2	0
COC(=O)C1CN(CCO)CCS(=O)(=O)N1Cc1cn(Cc2ccccc2Br)nn1 (stereo not drawn)	0
COc1ccc(CNc2ncc(-c3ccccc3)n2C)c(OC)c1OC	11	TTR inh HuH7=0;TTR up confirm=0
CCOc1ccccc1-c1nc(C(N)=O)c2[nH]c(=O)n(-c3ccc(F)cc3)c2n1	0
C/C(=N\Nc1nc2ccccc2s1)c1ccc2c(c1)OCO2	11	TTR inh HuH7=0;TTR up confirm=0
O=C(OCC#CCSc1nnc(-c2ccccc2F)o1)c1ccc(F)cc1	0
C=CCN(C(=O)[C@@H](C1CC1)[C@@H](O)c1ccc(Cl)cc1)c1ccccc1	0
Cc1ccc(NC(=O)C2CCCCC2C(=O)O)cc1C (stereo not drawn)	0
Cn1c(=O)n(CCC(=O)O)c2ccccc21	0
